High-throughput results deposited in PubChem by Broad Institute.
Tgondii IFNg – blocks Toxoplasma gondii growth in the presence of IFN-gamma. 69,000 compounds, 3.8% hits. activity change, negative = inhibition, % (no concentration beside the values). AID 1259416. Toxoplasma gondii growth in IFN-gamma-treated host cells; stronger effect = lower value; in the data active means activity change below about -70%, passing the limit was not always enough;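 further: host cells are HeLa cells infected with Toxoplasma gondii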
* marks the source's active call; other numbers are inactive results. Shown is part of a subset that was picked to be rich in hits.

What do the screens show for `O=C(Nc1ccccc1C(=O)NCc1cccnc1)c1cc2ccccc2o1`?
Tgondii IFNg: -35

How did CCC(c1ccccn1)N(C)CC1CCC(N)CC1 (stereo not drawn) do in these assays?
Tgondii IFNg: 1

What do the screens show for `CSc1ccc(C2c3[nH]c4ccccc4c3CCN2C(=O)c2ccc(C)cc2)cc1` (stereo not drawn)?
Tgondii IFNg: 34

What do the screens show for `Cc1cc(NC(=O)CC2CCCC2)n(-c2ncnc3c2cnn3-c2cccc(Cl)c2)n1`?
Tgondii IFNg: -11

What do the screens show for `O=C(Cn1ncc2c(N3CCCC3)ncnc21)Nc1ccc(F)c(Cl)c1`?
Tgondii IFNg: -45

How did CN(C)Cc1c(C(=O)NCCOc2ccc(C(=O)NO)cc2)oc2ccccc12 do in these assays?
Tgondii IFNg: -74*

Results for C[C@H]1O[C@@H](n2cc(F)c(=O)[nH]c2=O)[C@H](O)[C@@H]1O ?
Tgondii IFNg: -91*

How did Cc1ccsc1[C@@H]1CCN(C(=O)c2ccc(C#CC(C)(C)O)o2)C[C@H]1O do in these assays?
Tgondii IFNg: -3

Results for Cc1cc(C)n(-c2ccc(C(=O)Nc3nnc(CCc4ccccc4)s3)cc2)n1 ?
Tgondii IFNg: -26

How did COc1ccccc1Nc1nc(-c2nnc(-c3ccccc3)o2)nc2ccccc12 do in these assays?
Tgondii IFNg: -92*

What do the screens show for `O=C(O)CN1CCC2(CC1)C(=O)N(CC1CC1)C2c1ccccc1` (stereo not drawn)?
Tgondii IFNg: -1

What do the screens show for `Cc1sc2ncnc(NCc3ccco3)c2c1C`?
Tgondii IFNg: -3

Results for CCN1C(=O)CCc2cc(C(=O)NC3CCCCC3)ccc21 ?
Tgondii IFNg: 68

Results for Cc1cccc(NC(=O)c2cc(-c3cnc(-c4cccnc4)nc3)cn2C)c1 ?
Tgondii IFNg: -33

How did CNCC[C@@H](Oc1ccccc1C)c1ccccc1 do in these assays?
Tgondii IFNg: 16

Results for O=C(NCc1ccccc1)c1c(O)c2cccnc2[nH]c1=O ?
Tgondii IFNg: 8

What do the screens show for `Cc1ccc(C2c3[nH]c4ccccc4c3CCN2C(=O)c2ccccc2Br)cc1` (stereo not drawn)?
Tgondii IFNg: 43

What do the screens show for `COCC(=O)N1CC[C@H]2[C@H]1CCC(=O)N2c1ccccc1`?
Tgondii IFNg: -10

Results for CSc1ncc(C(=O)Nc2ccc(Oc3ccc4c(c3)OCO4)cc2)cn1 ?
Tgondii IFNg: -103*

Results for CN(C)CC1(O)CCN(C(=O)CCc2c[nH]c3ccccc23)C1 (stereo not drawn) ?
Tgondii IFNg: -8

What do the screens show for `c1ccc(-c2[nH]cnc2-c2cccc(-n3cccn3)c2)cc1`?
Tgondii IFNg: -95*

What do the screens show for `Cc1ccc(CCNC(=O)c2nc(N3CCOCC3)c3ccccc3n2)cc1`?
Tgondii IFNg: -84*

What do the screens show for `Cn1cc(-c2cc3n(n2)CCC(=O)N3CCCC(=O)NCCCN2CCCC2)c2ccccc21`?
Tgondii IFNg: 119

How did Cc1nc(CN2CCCCC2CCc2ccc(O)cc2)co1 (stereo not drawn) do in these assays?
Tgondii IFNg: -3

Results for Cc1c(Br)c(C(F)(F)F)nn1CC(=O)Nc1ccccc1C(F)(F)F ?
Tgondii IFNg: -55

How did Cc1ccc(C2c3[nH]c4ccccc4c3CCN2C(=O)Cc2cccs2)cc1 (stereo not drawn) do in these assays?
Tgondii IFNg: -125*

Results for CO[C@H]1C(=O)[C@@]2(C)[C@H]([C@@H](OC(=O)c3ccccc3)[C@@]3(O)C[C@H](OC(=O)[C@H](O)[C@@H](NC(=O)OC(C)(C)C)c4ccccc4)C(C)=C1C3(C)C)[C@]1(OC(C)=O)CO[C@@H]1C[C@H]2OC ?
Tgondii IFNg: -79*

How did Fc1ccc(-c2ccc(C3[C@@H]4CN(Cc5ccccc5)C[C@H]3N4)cc2)cc1 (stereo partly drawn) do in these assays?
Tgondii IFNg: -33

Results for COc1ccccc1OCC(=O)n1nc(N)c2c(C(F)(F)F)cc(C)nc21 ?
Tgondii IFNg: 32

What do the screens show for `COc1ccccc1CCCNC1CCCNC1` (stereo not drawn)?
Tgondii IFNg: -6

What do the screens show for `CC(=O)N1CCCC(Cc2cncc(Br)c2)CC1` (stereo not drawn)?
Tgondii IFNg: 26

What do the screens show for `COc1ccc(S(=O)(=O)NCCc2sc(-c3ccc(F)cc3)nc2C)cc1C`?
Tgondii IFNg: 58

How did CC(C)c1nccn1-c1ccc(-c2ccn[nH]2)cc1 do in these assays?
Tgondii IFNg: 4

Results for CN(C(=O)c1ccsc1)C(Cc1ccccc1)C1CCN(C(=O)c2cnn(-c3ccccc3)c2)CC1 (stereo not drawn) ?
Tgondii IFNg: -7

Results for O=C(c1cc2cccnc2n(Cc2ccc(Cl)cc2)c1=O)N(Cc1ccccc1)c1ccccc1 ?
Tgondii IFNg: 6

What do the screens show for `COc1ccc2nc(C)cc(Nc3ccccc3O)c2c1`?
Tgondii IFNg: -63

What do the screens show for `COc1ccc(NC(=O)CC(=O)N2CCN(CCO)CC2)c(OC)c1`?
Tgondii IFNg: -8

Results for CCN1CCOCC2(CCCN(C(=O)c3ccc4cc[nH]c4c3)C2)C1 (stereo not drawn) ?
Tgondii IFNg: 0

How did O=C(NCCc1csc(-c2ccc(Cl)cc2)n1)c1ccccc1F do in these assays?
Tgondii IFNg: -29

How did CCOc1cc(C(=O)NCCc2csc(-c3cccc(C)c3)n2)cc(OCC)c1OCC do in these assays?
Tgondii IFNg: inactive

How did CCN1C(=O)CCc2cc(NS(=O)(=O)c3c(C)cccc3Cl)ccc21 do in these assays?
Tgondii IFNg: -48

What do the screens show for `Cc1ccc(CN2CCC3(CC2)CN(C)Cc2ccccc23)o1`?
Tgondii IFNg: -1

Results for COc1ccc(NC(=O)Cn2c(=O)cc(C(=O)N3CCC(C)CC3)c3ccccc32)cc1OC ?
Tgondii IFNg: 5

How did COc1ccc2c(c1)c(C(=O)Cn1c(C3CCOCC3)cc3cccnc31)c(C)n2C do in these assays?
Tgondii IFNg: 153

How did Cc1cc2cc(C(=O)NCCSc3nnc(C)s3)ccc2o1 do in these assays?
Tgondii IFNg: 13

What do the screens show for `COc1ccc(-c2nccc(C(F)(F)F)n2)cn1`?
Tgondii IFNg: 62

What do the screens show for `Cc1nc(-c2ccccc2)sc1CCNC(=O)c1cccc([N+](=O)[O-])c1`?
Tgondii IFNg: inactive

How did Cc1ccc(S(=O)(=O)N2C[C@H]3C[C@H](NC(=O)C4CCCCC4)[C@H]3C2)cc1 do in these assays?
Tgondii IFNg: -20

Results for Fc1cnc(N2CCO[C@@H]3[C@H]2CC[C@H]3OCc2ccccn2)nc1 ?
Tgondii IFNg: 1

How did COc1ccc(NC(=O)Cn2c(C)cc(C)c(C#N)c2=O)cc1Cl do in these assays?
Tgondii IFNg: -16

How did O=C(NCCc1csc(-c2ccc(Cl)cc2)n1)C(=O)Nc1ccc(F)cc1 do in these assays?
Tgondii IFNg: 48

What do the screens show for `COc1ccc(C)cc1Nc1nc(-c2nnc(-c3ccc(Cl)cc3)o2)nc2ccccc12`?
Tgondii IFNg: 89

Results for Cc1ncsc1C(=O)NC(Cc1cc(=O)[nH]c(-c2ccccn2)n1)c1ccc(F)cc1 (stereo not drawn) ?
Tgondii IFNg: -15

How did O=C(Cc1ccc(F)cc1)NCCc1csc(-c2ccc(F)cc2)n1 do in these assays?
Tgondii IFNg: 30

How did CC(=O)N1CCC2(CCOCC2NC(=O)c2ccccc2)CC1 (stereo not drawn) do in these assays?
Tgondii IFNg: -93*

Results for O=C(Nc1ncc(Cc2cccc3ccccc23)s1)c1ccc(Cl)cc1 ?
Tgondii IFNg: -101*

Results for O=C(NCCc1csc(-c2cccc(F)c2)n1)c1ccccc1F ?
Tgondii IFNg: -22

How did c1ccc(CNc2ccc(C3c4ccccc4Oc4ccccc43)cc2)cc1 do in these assays?
Tgondii IFNg: -97*

Results for O=C(CC1Nc2c3ccccc3nc(=S)n2C1=O)N1CCN(c2cccc(C(F)(F)F)c2)CC1 (stereo not drawn) ?
Tgondii IFNg: -10
